# Only a selection was taken, and hits are over-represented in it overall.
# Giardia kill: Small Molecules that selectively kill Giardia lamblia: qHTS; activity change, % at 7.66 µM, hits read low; 0.15% of 340,000 active; Giardia lamblia trophozoite viability; in the data active = activity change below about -80%; inconclusive = between about -30% and that limit;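 also: parasites exposed to compound for two days anaerobically before the ATP read; % is scaled to controls: 0 for no effect and ±100 for the full control effect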
#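 Killing of trophozoites was scored by loss of ATP luminescence after a 48 hrs anaerobic exposure to compounds at 37 deg C, using 100 cells per well.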
# ERG-DNA inh: qHTS for Small Molecule Inhibitors of the ERG Ets/DNA interaction; fluorescence polarization, His-ERG Ets domain / labelled DNA; Potency, µM (series often up to 76.9 µM), without a hit: top-dose FP activity, negative = inhibition, most hits filed as inhibitors; 0.028% of 370,000 active; active = well fitted inhibition curve with a large enough effect in the polarisation, with a control signal flat; inconclusive = small, poorly fitted or top-dose-only effect, or effect the other way, or a change in a side signal; inactive = no such curve, though single readings can be large or run the other way; the % refers to the polarisation;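 also: polarization taken with two DNA probes labelled with fluorescein and Texas red; potency is read from the fitted curve at half-maximal effect; % of control where 0% means no effect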
#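 His-tagged ERG Ets domain (1 uM in the protein solution; 300mM KCl, 50mM Tris-HCl, 1mM EDTA, 1mM DTT, pH 7.5) received compound, then a probe mix of 5 nM fluorescein-DNA and 100nM Texas-615-DNA. Fluorescence polarization was read for both dyes.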
# RORg inh: qHTS for inhibitors of ROR gamma transcriptional activity | 5.4% of 310,000 active | Drosophila S2 Gal4-RORgamma UAS-luciferase reporter, 20 h | Potency, µM (doses to about 53.6 µM), inactives show at the top dose activity change, negative = inhibition, hits mostly inhibitors | Nuclear receptor ROR-gamma (Mus musculus), P51450; also: potency is read from the fitted curve at half-maximal effect; % is scaled to controls: 0 for no effect and ±100 for the full control effect; nearly all actives have a fitted effect of over 60% in size
# Target sequence (P51450 whole entry, looked up, the tested form may be a part): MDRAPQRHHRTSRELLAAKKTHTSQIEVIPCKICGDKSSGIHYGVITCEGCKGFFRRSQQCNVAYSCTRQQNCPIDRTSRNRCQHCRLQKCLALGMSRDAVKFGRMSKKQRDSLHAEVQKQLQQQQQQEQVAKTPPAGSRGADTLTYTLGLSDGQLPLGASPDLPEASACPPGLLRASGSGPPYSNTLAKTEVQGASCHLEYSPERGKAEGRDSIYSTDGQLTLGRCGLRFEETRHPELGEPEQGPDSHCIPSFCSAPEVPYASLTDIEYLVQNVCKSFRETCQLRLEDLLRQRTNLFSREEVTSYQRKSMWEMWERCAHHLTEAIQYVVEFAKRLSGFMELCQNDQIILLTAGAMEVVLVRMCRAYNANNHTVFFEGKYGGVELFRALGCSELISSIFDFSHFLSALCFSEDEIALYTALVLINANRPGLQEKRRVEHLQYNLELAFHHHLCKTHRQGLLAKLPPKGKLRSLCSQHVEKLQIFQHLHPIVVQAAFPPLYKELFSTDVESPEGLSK
#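 Drosophila Schneider cells stably carrying a metallothionein-driven Gal4 DBD–ROR gamma fusion and a UAS-Photinus luciferase reporter were exposed to compound for 1 hr, then induced with copper sulfate (700 uM final) for 20 hr at ambient temperature before luminescence reading.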
# a7 integrin act: qHTS for Activators of Integrin-Mediated Alleviation for Muscular Dystrophy | 0.064% of 350,000 active | AID 624291, 2012 | Potency, µM (titrated, usually from 38.3 µM), for the others: at the top dose activation, usual class: activators | alpha7betagal myoblasts, beta-gal FDG fluorescence, 48 h;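 also: potency is read from the fitted curve at half-maximal effect; 100% = response of the positive control SU9516; nearly all actives have a fitted effect of over 60% in size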
#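 Alpha7betagal+/- myoblasts (passage 13) were plated 16-24 hr, then exposed to compounds (1:260 dilution of DMSO stock) for 48 hours at 37C. After MPER lysis, β-galactosidase reporter activity was read as FDG fluorescence (ex 480/em 540) after 30 minutes.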
# Gal4-VP16 FLuc: VP16 counterscreen qHTS for inhibitors of ROR gamma transcriptional activity | Drosophila S2 Gal4-VP16 UAS-luciferase, luminescence, 20 h | Potency, µM (series often up to 53.6 µM), inactives show at the top dose activity, negative = inhibition, hits mostly inhibitors | 3.5% of 310,000 active | AID 2546, 2010;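 also: Gal4-VP16 expression switched on by copper sulfate through the metallothionein promoter; potency is read from the fitted curve at half-maximal effect; % is scaled to controls: 0 for no effect and ±100 for the full control effect; nearly all actives have a fitted effect of over 50% in size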
# Numbers without * were called inactive; ? = inconclusive; · = no result given; ! = a repeat was not active; [ ] = another dose, or the depositor's remark. Unless noted, calls follow the shape of the dose curve; as a rule, active = well fitted curve in the direction sought with a large enough effect; inconclusive = small, poorly fitted or top-dose-only effect, or another doubt; inactive = no such curve, though single readings can be large; an effect the other way counts as inactive or inconclusive.
SMILES,Giardia kill,ERG-DNA inh,RORg inh,a7 integrin act,Gal4-VP16 FLuc
CCCCCCCCCCOC(=O)Cn1c(COc2cccc(C)c2)[n+](C)c2ccccc21,21.0,7.3%,-85.3%,-61.5%,11.2µM*
Cc1ccccc1OCCCCCn1ccnc1,0.0,2.8%,11.2µM*,-47.9%,-5.6%
Cc1ccc2cccc(OCc3ccccc3)c2n1,6.8,0.3%,14.1µM*,5.0%,-0.6%
O=C(NCc1cccnc1)c1ccc(-c2ccc(Cl)cc2)o1,-21.9,-4.9%,?,-6.9%,-11.8%
O=C(Oc1ccccc1Cl)C1CCN(C(=O)c2ccc(F)cc2)CC1,-1.9,-4.6%,·,-9.6%,·
COc1ccc(-c2cc(C(=O)OCC(=O)c3c(N)n(C)c(=O)n(C)c3=O)c3ccccc3n2)cc1,3.6,-16.0%,16.2%,-2.3%,-5.1%
CCc1cccc2c(C(=O)CCl)c[nH]c12,-8.7,0.8%,?,-65.2%,14.1µM*
CC[C@H](C)[C@@H](NC(=O)O[C@@H]1Cc2cc(OC)ccc2O[C@H]1c1cccc(OC)c1)C(=O)OC,·,·,-1.4%,·,4.0%
Cc1cc2c(NC3CCCCC3)ncnc2s1,1.6,1.3%,?,-41.7%,12.6µM*
CCN1C(=O)[C@H]2[C@@H](c3ccc(-c4ccc(C(C)=O)cc4)cc3)N[C@@](Cc3ccccc3)(C(=O)OC)[C@H]2C1=O,36.9,-10.5%,·,17.1%,·
CCOc1ccc(N2C(=O)CC(Sc3nc4ccc(OCC)cc4s3)C2=O)cc1 (centres undefined),14.6,6.8%,·,2.4%,·
CCOC(=O)N/N=C1/C[C@@H](O)[C@@H](O)[C@@H]2[C@@H]3C(=O)N(Cc4ccc5c(c4)OCO5)C(=O)[C@H]3CC[C@@H]12,·,·,-7.1%[10 µM],·,1.3%[10 µM]
N#CCC(=O)N/N=C/c1ccc(N2N=C(c3ccccc3)CC2c2ccccc2)cc1 (centres undefined),-17.8,6.6%,-42.5%,9.0%,1.8%
COc1ccc2c(c1)-c1c(ssc1=S)C(C)(C)N2C(=O)CSC1=NCCS1,-4.1,-8.7%,?,-31.8%,-4.5%[0.365 µM]
CCCCS(=O)(=O)c1nc(-c2ccc(Br)cc2)cc(-c2ccccc2)c1C#N,·,0.9%,·,·,·
Cc1ccc[n+](CC(=O)Nc2c(Cl)cc(Cl)cc2Cl)c1,5.3,6.1%,12.6µM*,6.0%,2.3%
COc1ccc(/C=N/NC(=O)c2nc(-c3ccccc3)n(-c3ccccc3)n2)cc1,-16.7,6.0%,-4.0%,-10.6%,2.7%
C/C(=N\NC(=O)c1ccccc1O)c1c(O)cc(C)oc1=O,12.5,-5.1%,0.891µM*,-10.7%,2.51µM*
C/C(CCN1CCCc2nc(C)c(C)cc21)=N\O[C@@H](C)c1cn([C@H](CO)Cc2ccccc2)nn1,·,·,-0.5%[10 µM],·,-0.1%[10 µM]
Cc1cc(C)c(NC(=S)NC(=O)c2c(Cl)c(C)nn2C)c([N+](=O)[O-])c1,-7.3,5.4%,20µM*,-19.9%,?
CCNC(=S)N/N=C/c1c(C)nn(-c2cccc(Cl)c2)c1Cl,-3.3,1.8%,1.41µM*,1.7%,3.55µM*
CCC(CC)CC1CN2CCc3cc(OC)c(OC)cc3C2CC1(O)CC (centres undefined),·,·,·,-33.7%,·
O=C(CCN1C(=O)C2C3C=CC(C4CC34)C2C1=O)Oc1ccc(Br)cc1 (centres undefined),-7.1,-7.9%,1.2%,30.3%,-3.6%
NS(=O)(=O)c1ccc(NC(=S)NC2CCCCC2)cc1,5.2,0.8%,6.2%,-20.7%,4.2%
CO[C@H]1COC(=O)[C@H]2CCCN2C(=O)C/C=C\[C@@H](C)[C@H](OC)COC(=O)[C@@H](OCc2ccccc2)/C=C\[C@@H]1C,·,·,1.8%[10 µM],·,-4.5%[10 µM]
SMILES,Giardia kill,ERG-DNA inh,RORg inh,a7 integrin act,Gal4-VP16 FLuc
Cc1ccc(C#N)c(SCc2nnc(-c3ccc(Cl)cc3)o2)n1,-18.7,-2.3%,3.55µM*,19.5%,?
Cc1ccc(S(=O)(=O)N[C@H]2COC(=O)C/C=C\[C@@H](C)COC(=O)C/C=C\[C@@H]2C)cc1,·,·,19.9%[10 µM],·,-3.4%[10 µM]
COc1cccc(-c2csc(N3CCN(Cc4ccccc4)CC3)n2)c1,-4.9,-3.6%,12.6µM*,-19.0%,?
Nc1nnc(CC(=O)N/N=C/c2ccccc2OCc2ccccc2F)s1,-15.0,-5.4%,13.9%,0.8%,-0.4%
CCC1Oc2ccc(C)cc2N(CC(=O)NCc2cccc(OC)c2)C1=O (centres undefined),8.4,-5.1%,?,4.6%,22.4µM*
CC(C)CN(CC(C)C)C(=S)Nc1ccc(Cl)cc1,-2.6,4.9%,3.98µM*,-30.3%,20µM*
COc1cccc(/C=N/n2c(C3CCCCC3)n[nH]c2=S)c1OC,-26.1,6.2%,3.16µM*,1.8%,7.08µM*
CC(C1CCCC(=O)C1)[N+](=O)[O-] (centres undefined),·,·,15.5%,·,1.0%
COc1ccc2c(c1)CCc1sc(NC(=O)c3ccc(C)cc3)nc1-2,-3.4,-8.2%,0.141µM*,2.6%,1µM*
CC(NC(=O)Nc1ccccc1)C(c1ccccc1)N1CCOCC1 (centres undefined),7.0,0.4%,?,-24.6%,-8.5%
Cc1ccc(CNC(=O)CN(C(=O)N2CCN(C)CC2)S(=O)(=O)c2ccc(C)cc2)cc1,-18.3,-1.7%,·,11.4%,·
Cc1ccc(NC(=O)CNC(=O)c2ccco2)c(Cl)c1,17.2,3.5%,23.1%,16.3%,6.6%
NC(=NCCCCCCN=C(N)/N=C(\N)Nc1ccc(Cl)cc1)/N=C(\N)Nc1ccc(Cl)cc1,8.5,?,?,·,15.8µM*!
NC(=O)c1cc(Br)cc2c3c([nH]c12)CCCC3,-10.6,-1.0%,-11.9%,-24.9%,17.8µM*
COC(=O)[C@@]1(Cc2ccc(OC)cc2)[C@H]2c3cc(C(=O)N(C)C)n(Cc4ccc(Cl)c(C(F)(F)F)c4)c3C[C@H]2CN1C(=O)c1ccccc1,·,·,?,·,2.3%
COc1cc(C(C)C)c2c(c1)S(=O)(=O)N(COc1cc(=O)n3cccc(OCCN4CCCCC4)c3n1)C2=O,·,·,-30.1%,·,?
COc1ccccc1CNC(=O)CCc1ccccc1,20.5,-22.9%,?,5.3%,27.6%
CCc1cnc2c(c1SCC(=O)c1ccc(Cl)cc1)c(=O)n(C)c(=O)n2C,·,3.2%,·,·,·
Cc1ccccc1Cn1c(O)c(N=NC(=S)Nc2ccccc2F)c2ccccc21,-5.7,1.5%,2.51µM*,-67.3%,?
Cc1cc(C(=O)CCl)c(C)n1Cc1ccco1,24.0,3.3%,7.94µM*,-65.0%,17.8µM*
CCn1c(O)c(N=NC(=O)CNC(=O)c2ccccc2F)c2ccccc21,-16.3,-7.0%,-12.5%,-11.2%,-2.1%
CC[C@@]1(C(=O)OC)N[C@H](CN(C)C(=O)c2ccc(F)cc2)[C@@H]2C(=O)N(C)C(=O)[C@@H]21,3.7,-4.5%,·,-19.5%,·

# Bioassay records deposited in PubChem by National Center for Advancing Translational Sciences (NCATS).
